Shown are actives, neighbours in structure and some others; about 3.5% of the full set was active somewhere.
GPR151 ag: activators of human GPR151, primary screen, cell-based, PathHunter beta-arrestin, luminescence. PathHunter beta-arrestin GPR151 cells. activation, % at 11.2 µM. actives 1% (n = 650,000). AID 1508602, 2020; in the data active means activation above about 4.9%;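 further: 0% = median of compound wells and 100% = cells with positive control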
FBW7 act: FBW7 E3 ligase activators, primary screen, biochemical, AlphaScreen, human | actives 0.13% (n = 650,000) | F-box/WD repeat-containing protein 7 (Homo sapiens), Q969H0 | AlphaScreen FBW7–phospho-cyclin E peptide binding, activator screen | normalized activity (activation), % at 26.1 µM; in the data active means normalized activity above about 1.9%;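 further: purified mutant Fbw7 with reduced substrate affinity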
Target sequence (Q969H0 whole entry, looked up): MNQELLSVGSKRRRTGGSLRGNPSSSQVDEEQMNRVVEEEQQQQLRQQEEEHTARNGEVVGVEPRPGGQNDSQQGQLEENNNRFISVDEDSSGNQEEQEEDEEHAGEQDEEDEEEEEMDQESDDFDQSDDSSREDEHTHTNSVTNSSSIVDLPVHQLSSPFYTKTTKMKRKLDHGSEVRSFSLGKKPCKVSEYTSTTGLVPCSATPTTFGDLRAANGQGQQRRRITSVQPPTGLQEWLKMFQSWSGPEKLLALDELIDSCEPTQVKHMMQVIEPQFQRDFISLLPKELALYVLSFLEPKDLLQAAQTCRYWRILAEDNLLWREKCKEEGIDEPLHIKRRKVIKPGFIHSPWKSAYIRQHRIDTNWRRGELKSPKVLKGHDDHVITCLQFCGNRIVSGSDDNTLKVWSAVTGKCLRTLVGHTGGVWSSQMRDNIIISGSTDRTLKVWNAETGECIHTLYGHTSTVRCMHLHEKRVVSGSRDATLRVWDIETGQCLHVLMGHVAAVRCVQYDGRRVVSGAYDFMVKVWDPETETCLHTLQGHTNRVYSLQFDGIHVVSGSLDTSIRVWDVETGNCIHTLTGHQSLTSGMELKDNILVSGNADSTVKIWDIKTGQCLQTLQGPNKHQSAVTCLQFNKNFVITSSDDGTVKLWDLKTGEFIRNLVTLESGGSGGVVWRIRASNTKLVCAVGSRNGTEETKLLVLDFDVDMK
TEAD-YAP block: TEAD-YAP interaction inhibition, primary screen, TEAD-YAP interaction inhibitor project, luminescence, HEK-TIYL cells; TEAD-Gal4/YAP UAS-luciferase luminescence; inhibition, % at 9.12 µM; actives 1.4% (n = 640,000); AID 1259422, 2018; in the data active means inhibition above about 32%;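 further: 0% = median of test compound wells and 100% = reference inhibitor wells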
MITF inh: MITF inhibitors, primary screen, biochemical, AlphaScreen, human; Microphthalmia-associated transcription factor (Homo sapiens), O75030; AlphaScreen MITF homodimerization, bead proximity signal; inhibition, % at 2.6 µM; actives 0.91% (n = 650,000); AID 1259374, 2018; in the data active means inhibition above about 50%;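 further: 0% = vehicle wells with protein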
Starred values were filed as active, the others as inactive; ! = a repeat was not active.

SMILES | GPR151 ag | FBW7 act | TEAD-YAP block | MITF inh
CC(C)CC(=O)N1CCC(C2(CCc3ccccc3)NC(=O)N(CCN(C)C)C2=O)CC1 (stereo unspecified) | -0.8 | -0.1 | 9.3 | 3.4
CCOC(=O)c1ccc(NC(=O)c2ccc(Cl)c(S(=O)(=O)N3CCOCC3)c2)cc1 | 3.1 | -0.1 | 72.6* | 10.9
O=c1c(-c2ccc(O)cc2)coc2cc(O)ccc12 | -1.8 | 0.3 | 73.2*! | 18.9
CC1CCCN(C(=O)c2cccc(Cl)c2)C1 (stereo unspecified) | 1.2 | 0.3 | -2.0 | -2.5
COc1ccc(Br)cc1/C=C/C(=O)c1cccc(NC(C)=O)c1 | 3.7 | 0.1 | 74.8* | 13.1
C/C(CC(C)C)=N\NC(=O)c1cccc(O)c1 | -2.1 | 0.1 | 40.2* | 7.8
c1ccc(-n2ncc3c(Nc4cccc5c4CCCC5)ncnc32)cc1 | 3.9 | -0.1 | -1.3 | 4.6
COc1cccc(CCNC(=O)c2cn(C)c3c(=O)n(-c4ccc(Cl)cc4)c(=O)[nH]c23)c1 | -0.2 | 0.0 | 0.9 | 4.1
COc1ccc(-n2nnnc2-c2cccc(OC)c2)cc1 | 2.6 | 0.1 | 58.2* | 10.4
CN1C(=O)C(=Cc2ccccc2OCC(=O)Nc2ccccc2)C(=O)N(C)C1=S | -2.5 | 0.8 | -13.0 | 6.2
CCOC(=O)CNC(=O)c1ccc(C)c([N+](=O)[O-])c1 | 0.4 | 0.1 | 3.7 | -1.6
COc1ccccc1NC(=O)NNC(=O)CCCOc1ccc(Cl)cc1C | 0.2 | -0.1 | 2.8 | -9.6
Cc1nnc(SCC(=O)c2cc(C)n(CC3CCCO3)c2C)s1 (stereo unspecified) | 0.0 | -0.1 | 41.5* | 4.7
COc1ccc(OC)c(CNn2c(-c3ccc(F)cc3)nc3ccccc3c2=O)c1 | 0.4 | 0.1 | 11.7 | 4.5
COC(=O)c1ccc(-c2csc(NC(=O)c3ccc(S(=O)(=O)N4CC(C)CC(C)C4)cc3)n2)cc1 (stereo unspecified) | 2.0 | -0.1 | -4.9 | -0.5
COC(=O)c1c(C)[nH]c(-c2csc(N)n2)c1C | 0.5 | 0.3 | 50.5* | 13.2
OCC1CCCN1c1nc(NCc2cccnc2)c2ncn(-c3ccsc3)c2n1 (stereo unspecified) | 0.1 | -0.3 | 54.4* | -6.3
COC(=O)c1ccc(Cl)c(NS(=O)(=O)c2ccc(C)cc2)c1 | -1.7 | 0.7 | 56.8* | 12.4
Cc1ccc(S(=O)(=O)NC(CC(=O)NC2CCCC(C)C2C)c2ccco2)cc1 (stereo unspecified) | 0.4 | 0.0 | -0.7 | -3.6
Oc1ccc(-c2cnc3ccc(NCc4cccs4)nn23)cc1 | 2.8 | -0.1 | 61.8* | -11.9
COc1ccc(-c2c(C)oc3cc(OS(C)(=O)=O)ccc3c2=O)cc1 | 0.5 | -0.1 | 36.9* | 3.1
COc1ccc(/C=C2\Oc3cc(OC(C)=O)ccc3C2=O)cc1 | -1.8 | 0.1 | 50.5* | -16.1
O=c1[nH]cnc2c1nnn2Cc1ccccc1F | -0.2 | 0.2 | 9.2 | 13.0
CC(CC(=O)Nc1cccc(-c2ccno2)c1)S(=O)(=O)c1ccc2c(c1)OCC(=O)N2 (stereo unspecified) | -3.0 | -0.1 | -3.3 | -9.3
COc1ccc(Cl)cc1C(=O)Nc1nc2ccccc2[nH]1 | -9.9 | -0.1 | 66.0* | 0.0
SMILES | GPR151 ag | FBW7 act | TEAD-YAP block | MITF inh
Cc1c(Br)c(O)c(Br)c2sc(=O)oc12 | 0.1 | -0.5 | 4.2 | 78.8*
O=C(NCc1ccc2c(c1)OCO2)c1ccc(N2CCC(NCCc3ccco3)CC2)cc1 | 0.0 | -0.1 | 6.4 | 2.7
CCc1cccc(NS(=O)(=O)c2ccc3c(c2)n(C)c(=O)n3C)c1 | 1.1 | 0.3 | 24.9 | 3.4
CCOC(=O)N1CCC(NS(=O)(=O)c2ccc3[nH]c4c(c3c2)CCCC4)CC1 | -1.0 | 0.0 | 57.0* | 8.6
N/C(=N\OC(=O)c1ccc(I)cc1)c1ccccn1 | -7.5 | -0.1 | 80.9* | -13.2
CCCCCCC1(C(=O)OCC)CC(CSC(=N)N)OC1=O (stereo unspecified) | 0.3 | -0.1 | 13.0 | 17.1
COc1ccc(/C=C2\C=C(c3ccccc3)N(c3ccc(C)cc3C)C2=O)cc1 | 0.0 | 0.6 | 45.4* | 26.6
Cc1nn(C)c(C)c1-c1nc(NCCO)c2ncn(-c3ccsc3)c2n1 | -0.5 | 0.2 | 42.6* | 8.1
O=C(COc1cccc(-c2nc(Nc3ccc4[nH]ncc4c3)c3ccccc3n2)c1)Nc1cccnc1 | 0.0 | 0.0 | 37.2* | 12.8
CCCN(c1ccc(OCC)cc1)c1ncnc2nc[nH]c12 | -1.4 | 0.7 | 17.6 | 9.2
CCC(C(=O)O)N1C(=O)/C(=C\c2ccco2)SC1=S (stereo unspecified) | 0.9 | -0.1 | -6.2 | 59.3*
O=C1NC(c2ccccn2)C(C(=O)c2ccccc2)C(O)(C(F)(F)F)N1 (stereo unspecified) | -1.7 | 0.2 | 4.9 | 19.5
COC(=O)c1ccccc1NC(=O)CCOc1ccc(OC)cc1 | -0.7 | 0.0 | 32.7* | -2.2
O=C(CCC(=O)NNC(=O)NC1CCCCC1)NCc1ccccc1 | -0.7 | 0.3 | -4.5 | 10.1
CCOC(=O)C1=C(C)Nc2nnnn2C1c1cc(Br)c(OC)c(OC)c1 (stereo unspecified) | 1.0 | 0.9 | 53.4* | 2.8
CCC/C(O)=C1\C(=O)CC(C)(C)CC1=Nc1ccc(OC)cc1OC | -0.3 | -0.1 | 55.1* | 17.0
CC(=O)c1cccc(-c2nc(Nc3ccccc3)c3ncn(-c4ccsc4)c3n2)c1 | 0.6 | 0.1 | -4.3 | -19.9
Cc1nc2cc(Cl)c([N+](=O)[O-])cc2s1 | 2.5 | 2.0* | 1.1 | 2.5
COC(=O)Oc1c(Br)cc2sc(=O)oc2c1Br | -0.1 | 0.0 | -1.6 | 4.6
O=C(CN1CCC(Cc2ccccc2)CC1)Nc1ccc(N2CCOCC2)cc1 | -0.8 | -0.1 | -1.5 | 4.2
COc1ccccc1-c1ccc(N2CCN(C(=O)COc3ccccc3)CC2)nn1 | -1.2 | 7.6* | 5.4 | -10.6
CCOc1ccc(C(=O)c2cc([N+](=O)[O-])ccc2N2CCOCC2)cc1 | 0.1 | -0.2 | 60.1* | 9.3
Cc1ccc2c(c1)N(C)/C(=C/c1cccc[n+]1C)S2 | 0.3 | -0.2 | 55.0* | 1.7
Cc1ccc(-n2cc(-c3ccccc3)c3c(NCc4ccccc4)ncnc32)cc1 | 0.1 | 0.3 | 11.6 | -2.0
Cc1ccc(OCC(=O)Nc2ccc(N3CCOCC3)cc2)c(-n2nc3ccccc3n2)c1 | 1.1 | -0.1 | -2.5 | 3.8
SMILES | GPR151 ag | FBW7 act | TEAD-YAP block | MITF inh
C/C(=N\NC(=O)c1cc(C(C)C)[nH]n1)c1ccncc1 | 3.0 | 0.1 | -21.1 | 2.2
O=C1C(C=NCCN2CCN(C(=S)Nc3ccccc3)CC2)=C(O)c2ccccc21 | -1.1 | 0.8 | -3.5 | -4.1
CC(=O)Nc1ccc(-c2csc(NCc3ccccc3)n2)cc1 | 2.4 | 0.2 | -33.4 | 7.8
CC(C)(C)c1ccccc1OCC(=O)Nc1nccs1 | -1.0 | 0.0 | 4.8 | -13.3
COC(=O)c1sccc1NC(=O)c1cc2cc([N+](=O)[O-])ccc2oc1=O | -1.9 | -0.1 | 2.6 | -1.0
O=[N+]([O-])c1cccc(S(=O)(=O)N2CCc3ccccc32)c1 | 0.5 | -0.4 | 32.4* | 3.0
